From PubChem BioAssay (NCATS) come the findings set out here.

Experiment [1] is described as follows: S16 Schwann cell PMP22 intronic element firefly luciferase assay (AID 624032).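 Also: plate controls were DMSO for no effect and PTC124 positive control mean for full effect; nearly all actives have a fitted effect of over 30% in size.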 Summed up: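 Rat S16 Schwann cells stably carrying firefly luciferase driven by a PMP22 intronic element, in 10% FBS, treated 24 h at 37 C. ONE-Glo luminescence normalized to PTC124 control and DMSO (0%); curves classed by r2, magnitude and activity.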
The test system of another experiment is ATS189. Put plainly: qHTS profiling for inhibitors of Plasmodium falciparum proliferation (AID 504749). Also: nearly all actives have a fitted effect of over 60% in size. Also: potency is read from the fitted curve at half-maximal effect. Conditions: P. falciparum in erythrocytes, SYBR Green DNA, 72 h; series mostly up to 12.8 µM. An outline of the steps: (§1)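 P. falciparum-infected erythrocytes (0.3% parasitemia, 2.5% hematocrit) incubated with compound 72 h at 37 C, 5% CO2. Parasite DNA detected by SYBR Green after lysis, overnight at room temperature; normalised to 0.29 uM artemisinin and DMSO.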
A general note: In qHTS, concentration-response curves come from the screen itself.

A further experiment has as its system CP250. Described as above. Conditions: P. falciparum in erythrocytes, SYBR Green DNA, 72 h; series mostly up to 12.8 µM. An outline of the steps: as §1
A further experiment concerns DFO2036. The description is as above. Conditions: P. falciparum in erythrocytes, SYBR Green DNA, 72 h; series mostly up to 12.8 µM. An outline of the steps: as §1
For a further experiment, the system named is PAD. The experiment is described as above. Conditions: P. falciparum in erythrocytes, SYBR Green DNA, 72 h; series mostly up to 12.8 µM. An outline of the steps: as §1
The test system of a further experiment is SC27B. The experiment is described as above. Conditions: P. falciparum in erythrocytes, SYBR Green DNA, 72 h; series mostly up to 12.8 µM. An outline of the steps:
as §1

For another experiment, the system named is TAB165. Described as above. Conditions: P. falciparum in erythrocytes, SYBR Green DNA, 72 h; series mostly up to 12.8 µM. Summed up: as §1
The next experiment has as its system 7G8. Described as above. Conditions: P. falciparum in erythrocytes, SYBR Green DNA, 72 h; series mostly up to 12.8 µM. An outline of the steps:
as §1

In a further experiment the test system is DIV14. Described as above. Conditions: P. falciparum in erythrocytes, SYBR Green DNA, 72 h; series mostly up to 12.8 µM. Summed up: as §1
The next experiment relates to Dd2. The description is as above. Conditions: P. falciparum in erythrocytes, SYBR Green DNA, 72 h; series mostly up to 12.8 µM. Summed up: as §1
Another experiment concerns HB3. Described as above. Conditions: P. falciparum in erythrocytes, SYBR Green DNA, 72 h; series mostly up to 12.8 µM. Summed up:
as §1

Experiment [2] has as its target Estrogen receptor (Homo sapiens) (UniProt P03372). Put plainly: qHTS assay for small molecule antagonists of estrogen receptor alpha signaling (AID 588513; active = well fitted curve in the direction sought with a large enough effect in the signal ratio, with a control signal flat, not every such curve was filed as active; the % refers to the signal ratio; also: % is scaled to controls: 0 for no effect and ±100 for the full control effect). An outline of the steps:
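Fluorescence from CCF4 substrate after 2 h at room temperature gave reporter activity; cells had been exposed to compound and 0.5nM 17-beta-estradiol for 18 h at 37 C. Hill-equation fitting yielded IC50 and maximal response.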

For experiment [3] the target is unchanged. Put plainly: qHTS assay for small molecule agonists of estrogen receptor alpha signaling (AID 588514; calls by dose curve;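 also: 0% = vehicle only and 100% = reference agonist; nearly all actives have a fitted effect of over 70% in size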). An outline of the steps: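 Cells were plated at 5000/well, incubated 4 hrs at 37 C, dosed with compound titration series, incubated 18 hrs at 37 C, loaded with CCF4 dye for 2 hrs at RT, then fluorescence was read.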
Experiment [4] can be described thus: qHTS assay for small molecule antagonists of peroxisome proliferator-activated receptor delta signaling (AID 588535; active = well fitted inhibition curve with a large enough effect in the signal ratio, with a control signal flat, not every such curve was filed as active; the % refers to the signal ratio;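 as to max response: cells co-treated with a PPAR-delta agonist as stimulator during compound exposure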). Conditions: HEK293T PPARd-UAS-bla, beta-lactamase FRET ratio, 18 h; 460 nm channel. Summed up:
(§2)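 Antagonist-mode beta-lactamase reporter (GeneBLAzer PPAR-delta-UAS-bla) in HEK293T cells, 2% charcoal/dextran FBS, 4000 cells/well. Compound titrations, 18 h at 37 C; CCF4 ratio read, IC50 and efficacy from Hill fits.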

Experiment [5] has as its target Peroxisome proliferator-activated receptor delta (Homo sapiens) (UniProt Q03181). The description is as above. Summed up: as §2
The target of experiment [6] is Peroxisome proliferator-activated receptor gamma (Homo sapiens) (UniProt P37231). Put plainly: qHTS assay for small molecule agonists of peroxisome proliferator-activated receptor gamma signaling (AID 588536; active = well fitted curve in the direction sought with a large enough effect in the signal ratio, with a control signal flat, not every such curve was filed as active; the % refers to the signal ratio;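 also: 0% = DMSO basal wells and 100% = rosiglitazone at 2 µM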). Summed up: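 HEK293 UAS-bla reporter line, 1% charcoal/dextran FBS; titration, 16 h, 37 C; CCF4 loading 2 h RT; fluorescence 460/530 nm. Normalized to rosiglitazone 2 uM = 100%, DMSO = 0%.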
Chain of Peroxisome proliferator-activated receptor gamma (Homo sapiens) (P37231 whole entry, looked up): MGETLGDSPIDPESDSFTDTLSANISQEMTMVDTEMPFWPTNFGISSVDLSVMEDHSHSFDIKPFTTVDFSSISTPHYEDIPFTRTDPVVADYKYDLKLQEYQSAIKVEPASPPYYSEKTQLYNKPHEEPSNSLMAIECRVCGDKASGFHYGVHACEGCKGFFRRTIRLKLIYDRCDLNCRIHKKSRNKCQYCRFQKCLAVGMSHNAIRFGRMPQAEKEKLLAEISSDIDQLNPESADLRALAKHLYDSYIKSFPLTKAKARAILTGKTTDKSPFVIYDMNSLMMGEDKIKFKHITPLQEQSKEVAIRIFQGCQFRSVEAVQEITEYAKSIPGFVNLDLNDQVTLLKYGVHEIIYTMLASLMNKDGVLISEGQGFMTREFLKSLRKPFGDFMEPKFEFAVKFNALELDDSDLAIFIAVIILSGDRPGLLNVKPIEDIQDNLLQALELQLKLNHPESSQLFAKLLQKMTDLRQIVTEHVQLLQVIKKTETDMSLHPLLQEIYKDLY

The target is the same in experiment [7]. Put plainly: qHTS assay for small molecule antagonists of peroxisome proliferator-activated receptor gamma signaling (AID 588537; active = well fitted inhibition curve with a large enough effect in the signal ratio, with a control signal flat, not every such curve was filed as active; the % refers to the signal ratio;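 also: reporter cells co-stimulated with 50 nM rosiglitazone agonist during compound treatment; % of control where 0% means no effect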). Summed up:
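PPARγ-UAS-bla HEK293 cells (3000/well) in 1% charcoal/dextran-stripped FBS are treated with compound, then stimulated with 50 nM rosiglitazone for 16 h at 37 °C. Read-out is CCF4 β-lactamase fluorescence after 2 h at RT. IC50 comes from Hill fits normalised to rosiglitazone and DMSO.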

For experiment [8], the target named is Vitamin D3 receptor (Homo sapiens) (UniProt P11473). Put plainly: qHTS assay for small molecule antagonists of vitamin D receptor signaling (AID 588541; calls by dose curve;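 also: receptor activated by calcitriol during compound treatment; % is scaled to controls: 0 for no effect and ±100 for the full control effect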). An outline of the steps: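 VDR-UAS-bla HEK293T cells in 2% charcoal-stripped FBS were stimulated with 1-alpha,25-dihydroxyvitamin D3 (3 nM final) plus compound for 16 h at 37 C. The beta-lactamase CCF4 readout was normalized to 50 nM agonist and DMSO, and Hill fits gave IC50.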
Chain of Vitamin D3 receptor (Homo sapiens) (P11473 whole entry, looked up): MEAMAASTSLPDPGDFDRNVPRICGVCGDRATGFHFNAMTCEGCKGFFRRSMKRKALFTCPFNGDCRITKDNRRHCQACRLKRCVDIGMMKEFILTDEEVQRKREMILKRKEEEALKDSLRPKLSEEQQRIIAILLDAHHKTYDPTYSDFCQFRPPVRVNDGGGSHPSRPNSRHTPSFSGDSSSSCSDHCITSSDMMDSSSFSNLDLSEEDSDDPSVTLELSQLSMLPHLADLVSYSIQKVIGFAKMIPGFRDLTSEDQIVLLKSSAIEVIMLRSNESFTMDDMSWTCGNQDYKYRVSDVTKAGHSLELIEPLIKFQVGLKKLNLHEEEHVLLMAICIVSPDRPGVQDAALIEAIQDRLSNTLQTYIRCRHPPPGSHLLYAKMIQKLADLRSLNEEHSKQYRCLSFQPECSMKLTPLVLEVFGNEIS

The target is the same in experiment [9]. Put plainly: qHTS assay for small molecule agonists of vitamin D receptor signaling (AID 588543; calls by dose curve;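 also: 0% = DMSO basal and 100% = reference agonist control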). Summed up:
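Reporter cells (HEK293T, VDR-UAS-bla) were seeded in medium with 2% charcoal-stripped serum and incubated 5 h, then compounds in concentration series were added for 16 h at 37 °C. Stimulation was scaled between DMSO basal and 50 nM 1α,25-dihydroxyvitamin D3.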

SMILES strings stand for the structures. Inconclusive results are not listed. Activity calls are given as the source filed them. Unless noted, calls follow the shape of the dose curve; as a rule, active = well fitted curve in the direction sought with a large enough effect; inconclusive = small, poorly fitted or top-dose-only effect, or another doubt; inactive = no such curve, though single readings can be large; an effect the other way counts as inactive or inconclusive.

Chain of Estrogen receptor (Homo sapiens) (P03372 whole entry, looked up): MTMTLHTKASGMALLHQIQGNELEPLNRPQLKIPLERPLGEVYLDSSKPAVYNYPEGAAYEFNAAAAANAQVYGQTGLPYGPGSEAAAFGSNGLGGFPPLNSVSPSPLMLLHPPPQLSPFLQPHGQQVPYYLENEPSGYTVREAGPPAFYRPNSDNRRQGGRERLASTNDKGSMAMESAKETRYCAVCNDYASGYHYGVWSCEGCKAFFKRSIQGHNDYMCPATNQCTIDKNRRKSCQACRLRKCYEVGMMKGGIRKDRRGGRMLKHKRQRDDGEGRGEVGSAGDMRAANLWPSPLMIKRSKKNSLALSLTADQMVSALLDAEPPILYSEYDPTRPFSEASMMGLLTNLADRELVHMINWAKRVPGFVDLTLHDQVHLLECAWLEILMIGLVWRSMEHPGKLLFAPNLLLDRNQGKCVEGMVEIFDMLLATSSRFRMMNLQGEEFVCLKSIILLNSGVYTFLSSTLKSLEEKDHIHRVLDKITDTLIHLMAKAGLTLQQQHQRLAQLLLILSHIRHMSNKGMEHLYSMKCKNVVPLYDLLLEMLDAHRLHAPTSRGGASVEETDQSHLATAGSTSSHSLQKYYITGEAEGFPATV
Chain of Peroxisome proliferator-activated receptor delta (Homo sapiens) (Q03181 whole entry, looked up): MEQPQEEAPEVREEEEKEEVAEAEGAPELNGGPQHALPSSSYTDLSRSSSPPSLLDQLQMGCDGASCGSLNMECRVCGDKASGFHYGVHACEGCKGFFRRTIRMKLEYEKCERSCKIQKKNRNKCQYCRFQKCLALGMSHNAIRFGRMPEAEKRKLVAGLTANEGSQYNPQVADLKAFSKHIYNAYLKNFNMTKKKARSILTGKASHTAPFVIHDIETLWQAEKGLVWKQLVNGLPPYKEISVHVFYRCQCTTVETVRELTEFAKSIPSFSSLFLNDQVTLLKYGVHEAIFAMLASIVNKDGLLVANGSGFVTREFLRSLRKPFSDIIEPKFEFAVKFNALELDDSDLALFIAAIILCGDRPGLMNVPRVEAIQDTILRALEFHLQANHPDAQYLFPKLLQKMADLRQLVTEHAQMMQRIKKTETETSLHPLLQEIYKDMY

`CC(=O)N[C@@H]1C(O)OC(CO)C(O)C1O` (stereo partly drawn): the Potency result (in experiment [1]; with ATS189; with CP250; in the experiment on DFO2036; in the experiment on PAD; in the experiment with SC27B) was “inactive” each time. The Potency result in the experiment with TAB165 is “inactive”.
With `COc1ccc(-c2cc(=O)c3c(O)cc(O[C@H]4OC(COC5OC(C)C(O)C(O)[C@H]5O)C(O)C(O)C4O)cc3o2)cc1O` (stereo partly drawn), the Potency entry (in experiment [1]; in the experiment on 7G8; in the experiment with ATS189; in the experiment with CP250; with DFO2036; in the experiment with DIV14) was “inactive” in each case. Besides, the Potency entry in the experiment on Dd2, with HB3, in the experiment on PAD, in the experiment with SC27B and in the experiment with TAB165 was “inactive” each time.
On to `NCC1CCC(N)C(O[C@@H]2C(O)[C@H](O[C@H]3OC(CO)C(O)C(N)C3O)[C@@H](N)C[C@H]2N)O1` (stereo partly drawn), for which the Potency entry in the experiment on ATS189, with CP250, in the experiment on DFO2036, in the experiment with DIV14, in the experiment with Dd2 and in the experiment with HB3 was “inactive” in each case. Further, the Potency result in the experiment on PAD, in the experiment with SC27B and in the experiment with TAB165 was “inactive” each time.
With `CC(C)=CCC[C@](C)(O)C1CC=C(C)CC1` (stereo partly drawn), the Potency entry in the experiment with 7G8, with ATS189, with CP250, with DFO2036, in the experiment on DIV14 and in the experiment with Dd2 was “inactive” in each case. Further, the Potency entry with HB3, with PAD, with SC27B and with TAB165 was “inactive” each time.
For the molecule `C[C@]12C=CC(=O)C=C1CCC1C2C(O)C[C@]2(C)C1CC[C@]2(O)C(=O)CO` (stereo partly drawn), the Potency entry in the experiment on 7G8, with ATS189, in the experiment with CP250, in the experiment with DIV14, in the experiment with Dd2 and with HB3 was “inactive” throughout. The Potency entry in the experiment on PAD, in the experiment on SC27B and in the experiment on TAB165 was “inactive” each time.
Turning to `CC(=O)O[C@@]1(C(C)=O)CCC2C3CC(C)C4=CC(=O)CC[C@@]4(C)C3CC[C@]21C` (stereo partly drawn), in the experiment with 7G8, the Potency was 7.94 µM (active). Besides, the Potency result with DIV14 was “inactive”.
Turning to `CCC(C)C(=O)OC1CC(O)C=C2C=CC(C)C(CCC(O)CC(O)CC(=O)O)C21` (stereo not drawn), the Potency result (in experiment [1]; in the experiment with CP250; in the experiment on DFO2036; with DIV14; with Dd2; in the experiment with HB3) was “inactive” each time. Also, the Potency result with PAD, in the experiment with SC27B and in the experiment with TAB165 was “inactive” each time.
Consider `CNC1C(OC2C(O[C@@H]3C(O)C(O)[C@@H](N=C(N)N)C(O)C3N=C(N)N)OC(C)[C@@]2(O)CO)OC(CO)C(O)C1O` (stereo partly drawn), for which the Potency result with 7G8, in the experiment with ATS189, with CP250, with DIV14, in the experiment on Dd2 and in the experiment with HB3 was “inactive” each time. Also, the Potency entry in the experiment with SC27B and with TAB165 was “inactive” throughout.
`COc1c(Cl)ccc(Cl)c1C(=O)O`: the result in experiment [2], in experiment [3], in experiment [5], in [6], in [7] and in experiment [8] was inactive. Moreover, the outcome in experiment [9] was inactive. For the same molecule, the max response in [4] was -7.82%.
